What is called GI50 is the concentration at which growth is held to half of that of the control. High values mean lower sensitivity of the cells, low ones greater sensitivity of the cells.

Assay [1] deals with Pyruvate kinase PKM (Homo sapiens) (UniProt P14618). In words: qHTS Assay for Activators of Human Muscle Pyruvate Kinase. It counts as functional. For orientation: Quantitative high-throughput screening tests each substance at several concentrations.
For assay [2], the target named is Hypoxia-inducible factor 1-alpha (Homo sapiens) (UniProt Q16665). As to the kind of experiment: qHTS Assay for Identification of Small Molecule Agonists for Hypoxia Response Element Signaling Pathway. [Related pubchem assays: 915 ]. It is filed as functional.
Chain of Hypoxia-inducible factor 1-alpha (Homo sapiens) (Q16665 whole entry, looked up): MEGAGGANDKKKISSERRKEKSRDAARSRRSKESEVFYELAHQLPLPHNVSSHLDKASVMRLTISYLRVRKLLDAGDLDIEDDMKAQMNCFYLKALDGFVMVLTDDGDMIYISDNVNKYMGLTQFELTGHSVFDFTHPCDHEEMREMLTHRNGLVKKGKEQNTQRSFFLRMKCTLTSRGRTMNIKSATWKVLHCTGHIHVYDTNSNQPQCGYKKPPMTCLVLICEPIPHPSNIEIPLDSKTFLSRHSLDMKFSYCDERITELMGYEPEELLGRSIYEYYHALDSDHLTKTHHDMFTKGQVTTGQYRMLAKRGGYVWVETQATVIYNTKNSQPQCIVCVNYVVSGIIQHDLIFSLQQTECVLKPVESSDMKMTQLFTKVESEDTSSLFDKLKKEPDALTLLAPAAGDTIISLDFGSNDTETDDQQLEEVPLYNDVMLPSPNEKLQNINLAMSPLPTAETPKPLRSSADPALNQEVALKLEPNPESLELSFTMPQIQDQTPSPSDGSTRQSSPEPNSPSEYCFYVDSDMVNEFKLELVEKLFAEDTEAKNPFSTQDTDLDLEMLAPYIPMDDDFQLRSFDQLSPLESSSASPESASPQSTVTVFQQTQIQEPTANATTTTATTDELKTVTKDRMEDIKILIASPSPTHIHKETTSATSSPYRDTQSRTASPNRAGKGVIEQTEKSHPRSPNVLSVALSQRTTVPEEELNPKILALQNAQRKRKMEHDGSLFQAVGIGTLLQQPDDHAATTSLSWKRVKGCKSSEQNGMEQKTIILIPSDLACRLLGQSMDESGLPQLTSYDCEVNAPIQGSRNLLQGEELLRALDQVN
The target in assay [3] is T1, M-phase phosphoprotein 8 (Homo sapiens) (UniProt Q99549).
T1 sequence (whole entry): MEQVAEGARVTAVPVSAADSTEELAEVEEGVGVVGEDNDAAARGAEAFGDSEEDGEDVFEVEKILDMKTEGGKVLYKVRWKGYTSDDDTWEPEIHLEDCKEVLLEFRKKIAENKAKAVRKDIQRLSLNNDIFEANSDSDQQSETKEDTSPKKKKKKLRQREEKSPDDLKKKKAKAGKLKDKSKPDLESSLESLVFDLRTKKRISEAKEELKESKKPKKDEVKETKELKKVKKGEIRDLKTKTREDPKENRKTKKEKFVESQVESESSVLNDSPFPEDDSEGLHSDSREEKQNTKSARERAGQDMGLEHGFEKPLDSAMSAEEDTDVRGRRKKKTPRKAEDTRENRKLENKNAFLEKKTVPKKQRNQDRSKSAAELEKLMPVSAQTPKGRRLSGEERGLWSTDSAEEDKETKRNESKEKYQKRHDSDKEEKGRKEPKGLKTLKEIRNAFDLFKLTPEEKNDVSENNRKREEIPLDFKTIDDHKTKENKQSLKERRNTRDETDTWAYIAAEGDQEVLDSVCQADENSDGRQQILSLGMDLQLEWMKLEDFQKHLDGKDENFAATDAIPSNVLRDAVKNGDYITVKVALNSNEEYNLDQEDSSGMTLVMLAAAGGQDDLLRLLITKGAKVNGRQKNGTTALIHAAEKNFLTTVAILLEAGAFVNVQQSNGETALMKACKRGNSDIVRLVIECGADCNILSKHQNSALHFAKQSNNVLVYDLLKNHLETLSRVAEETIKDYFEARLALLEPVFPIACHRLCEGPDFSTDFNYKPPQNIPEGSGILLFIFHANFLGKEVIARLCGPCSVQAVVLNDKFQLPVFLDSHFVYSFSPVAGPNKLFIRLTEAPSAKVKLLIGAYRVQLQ

In assay [4] the target is ATPase family AAA domain-containing protein 5 (Homo sapiens) (UniProt Q96QE3). As to the kind of experiment: qHTS screen for small molecules that inhibit ELG1-dependent DNA repair in human embryonic kidney (HEK293T) cells expressing luciferase-tagged ELG1: Hit Confirmation using MMS Stimulated ELG1. It is filed as functional.
Chain of ATPase family AAA domain-containing protein 5 (Homo sapiens) (Q96QE3 whole entry, the tested form may be a part): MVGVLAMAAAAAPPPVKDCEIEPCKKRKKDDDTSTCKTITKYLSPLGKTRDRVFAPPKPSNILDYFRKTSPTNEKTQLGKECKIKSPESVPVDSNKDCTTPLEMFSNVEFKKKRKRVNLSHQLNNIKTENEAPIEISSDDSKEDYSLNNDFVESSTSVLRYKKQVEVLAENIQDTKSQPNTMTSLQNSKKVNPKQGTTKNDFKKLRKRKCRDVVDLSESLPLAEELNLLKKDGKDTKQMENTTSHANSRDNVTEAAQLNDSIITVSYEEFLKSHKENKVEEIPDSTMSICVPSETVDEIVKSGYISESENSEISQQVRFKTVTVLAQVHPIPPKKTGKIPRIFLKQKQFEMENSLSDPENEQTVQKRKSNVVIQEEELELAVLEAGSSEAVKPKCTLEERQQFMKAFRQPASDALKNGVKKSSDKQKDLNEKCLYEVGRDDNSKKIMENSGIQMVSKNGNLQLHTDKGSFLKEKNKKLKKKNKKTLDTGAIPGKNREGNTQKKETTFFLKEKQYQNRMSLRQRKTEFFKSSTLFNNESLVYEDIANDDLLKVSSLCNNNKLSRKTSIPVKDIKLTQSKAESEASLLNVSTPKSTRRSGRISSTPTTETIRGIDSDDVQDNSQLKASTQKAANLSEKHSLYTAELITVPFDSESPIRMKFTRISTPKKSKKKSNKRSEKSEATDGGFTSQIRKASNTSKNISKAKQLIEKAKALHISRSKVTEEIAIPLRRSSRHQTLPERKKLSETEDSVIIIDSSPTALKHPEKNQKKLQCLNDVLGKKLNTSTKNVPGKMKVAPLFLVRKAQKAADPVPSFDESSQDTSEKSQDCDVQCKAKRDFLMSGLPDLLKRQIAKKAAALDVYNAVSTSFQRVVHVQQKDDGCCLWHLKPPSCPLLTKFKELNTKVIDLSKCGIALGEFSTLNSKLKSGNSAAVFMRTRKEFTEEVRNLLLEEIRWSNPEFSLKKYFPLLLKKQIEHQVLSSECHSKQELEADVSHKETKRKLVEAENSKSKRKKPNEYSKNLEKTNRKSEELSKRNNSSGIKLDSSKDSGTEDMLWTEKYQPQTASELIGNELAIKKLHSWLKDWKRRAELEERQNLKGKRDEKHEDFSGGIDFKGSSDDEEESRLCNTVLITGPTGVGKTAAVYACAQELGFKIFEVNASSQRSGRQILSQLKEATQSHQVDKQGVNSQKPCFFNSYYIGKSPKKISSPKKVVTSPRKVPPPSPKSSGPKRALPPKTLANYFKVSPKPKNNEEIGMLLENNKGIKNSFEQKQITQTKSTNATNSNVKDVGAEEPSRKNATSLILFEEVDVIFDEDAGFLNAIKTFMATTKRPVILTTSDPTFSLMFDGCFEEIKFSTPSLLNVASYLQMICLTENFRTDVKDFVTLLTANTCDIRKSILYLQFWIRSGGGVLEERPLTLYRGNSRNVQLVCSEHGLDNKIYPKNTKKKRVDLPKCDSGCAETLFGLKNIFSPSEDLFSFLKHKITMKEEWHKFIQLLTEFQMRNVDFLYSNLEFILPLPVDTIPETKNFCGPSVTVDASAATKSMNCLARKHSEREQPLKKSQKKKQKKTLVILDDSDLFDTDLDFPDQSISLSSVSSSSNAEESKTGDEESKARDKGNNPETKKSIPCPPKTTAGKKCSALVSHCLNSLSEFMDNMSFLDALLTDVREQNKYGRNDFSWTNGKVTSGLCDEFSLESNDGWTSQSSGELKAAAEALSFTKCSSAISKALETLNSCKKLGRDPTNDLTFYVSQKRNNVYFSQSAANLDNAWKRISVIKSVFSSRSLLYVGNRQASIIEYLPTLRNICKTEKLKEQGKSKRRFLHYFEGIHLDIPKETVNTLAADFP
Assay [5] is described as follows: small-molecule DNA binding by polarization – biochemical, fluorescence polarization, cherry-pick, counter-screen for EWS/Fli inhibitor project, dose response (AID 720586). (Fluorescence polarisation rises when a labelled molecule tumbles more slowly, as on binding a larger partner.)
Assay [6] addresses T2, DNA polymerase eta (Homo sapiens) (UniProt Q9Y253).
T2 sequence (whole entry): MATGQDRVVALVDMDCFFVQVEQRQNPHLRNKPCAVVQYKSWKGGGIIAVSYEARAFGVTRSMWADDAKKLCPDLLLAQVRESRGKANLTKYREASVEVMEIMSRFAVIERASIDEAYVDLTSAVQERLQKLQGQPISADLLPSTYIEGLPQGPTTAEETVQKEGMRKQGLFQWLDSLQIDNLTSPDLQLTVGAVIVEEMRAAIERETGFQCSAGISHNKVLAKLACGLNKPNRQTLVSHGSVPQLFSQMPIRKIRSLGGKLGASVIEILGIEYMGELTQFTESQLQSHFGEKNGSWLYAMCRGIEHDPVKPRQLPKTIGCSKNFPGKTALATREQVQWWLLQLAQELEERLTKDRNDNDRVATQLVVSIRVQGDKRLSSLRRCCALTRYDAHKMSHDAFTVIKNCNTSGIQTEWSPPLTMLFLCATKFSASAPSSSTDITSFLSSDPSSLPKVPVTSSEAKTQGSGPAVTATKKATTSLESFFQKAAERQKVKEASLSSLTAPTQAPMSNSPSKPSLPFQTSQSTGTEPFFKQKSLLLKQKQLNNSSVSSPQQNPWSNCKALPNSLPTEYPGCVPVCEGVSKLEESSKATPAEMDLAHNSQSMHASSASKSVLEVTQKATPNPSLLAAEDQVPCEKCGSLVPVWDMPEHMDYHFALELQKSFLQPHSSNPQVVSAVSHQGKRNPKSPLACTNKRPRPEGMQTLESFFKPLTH
In words: qHTS for Inhibitors of Polymerase Eta: Confirmatory Assay for Cherry-picked Compounds. It counts as functional.

The test system of assay [7] is P388/ADR.
Assay [8] deals with SN12K1.
Assay [9] concerns P388.
Assay [10] concerns the target Nuclear factor erythroid 2-related factor 2 (Homo sapiens) (UniProt Q16236).
For assay [11], the target named is T3, DNA polymerase kappa (Homo sapiens) (UniProt Q9UBT6).
T3 sequence (whole entry): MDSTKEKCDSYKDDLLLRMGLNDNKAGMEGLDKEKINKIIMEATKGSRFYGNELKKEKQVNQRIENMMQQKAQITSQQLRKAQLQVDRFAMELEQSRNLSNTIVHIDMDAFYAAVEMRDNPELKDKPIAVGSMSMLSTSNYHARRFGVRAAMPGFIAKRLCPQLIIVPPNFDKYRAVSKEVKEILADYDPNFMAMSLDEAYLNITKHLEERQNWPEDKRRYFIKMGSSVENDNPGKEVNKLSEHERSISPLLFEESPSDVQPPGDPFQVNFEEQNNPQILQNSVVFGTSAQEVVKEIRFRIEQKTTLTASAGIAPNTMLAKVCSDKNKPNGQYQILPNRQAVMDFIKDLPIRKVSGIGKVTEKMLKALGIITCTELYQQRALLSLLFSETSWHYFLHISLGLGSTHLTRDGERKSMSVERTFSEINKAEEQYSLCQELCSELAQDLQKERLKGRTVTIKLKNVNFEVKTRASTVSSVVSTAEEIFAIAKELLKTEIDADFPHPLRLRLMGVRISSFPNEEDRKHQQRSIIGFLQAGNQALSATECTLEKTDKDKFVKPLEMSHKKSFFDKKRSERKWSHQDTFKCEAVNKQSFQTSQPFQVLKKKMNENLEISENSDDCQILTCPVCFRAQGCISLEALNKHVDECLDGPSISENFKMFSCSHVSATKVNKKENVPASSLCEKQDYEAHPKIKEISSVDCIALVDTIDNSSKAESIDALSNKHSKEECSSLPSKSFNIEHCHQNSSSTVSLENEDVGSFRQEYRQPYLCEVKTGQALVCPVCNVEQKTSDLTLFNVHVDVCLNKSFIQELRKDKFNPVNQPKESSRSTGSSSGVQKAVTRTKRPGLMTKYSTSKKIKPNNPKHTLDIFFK

Several values for one entry are separate records, joined by “and”; a condition that tells them apart may be missing. Equal values may be shown once. These assays gave more results; the selection is not random. For part of these data: Potency and affinity values are given separately. Activity calls are given as the source filed them. Unless noted, no cut-off for these calls is given here.

Chain of Nuclear factor erythroid 2-related factor 2 (Homo sapiens) (Q16236 whole entry): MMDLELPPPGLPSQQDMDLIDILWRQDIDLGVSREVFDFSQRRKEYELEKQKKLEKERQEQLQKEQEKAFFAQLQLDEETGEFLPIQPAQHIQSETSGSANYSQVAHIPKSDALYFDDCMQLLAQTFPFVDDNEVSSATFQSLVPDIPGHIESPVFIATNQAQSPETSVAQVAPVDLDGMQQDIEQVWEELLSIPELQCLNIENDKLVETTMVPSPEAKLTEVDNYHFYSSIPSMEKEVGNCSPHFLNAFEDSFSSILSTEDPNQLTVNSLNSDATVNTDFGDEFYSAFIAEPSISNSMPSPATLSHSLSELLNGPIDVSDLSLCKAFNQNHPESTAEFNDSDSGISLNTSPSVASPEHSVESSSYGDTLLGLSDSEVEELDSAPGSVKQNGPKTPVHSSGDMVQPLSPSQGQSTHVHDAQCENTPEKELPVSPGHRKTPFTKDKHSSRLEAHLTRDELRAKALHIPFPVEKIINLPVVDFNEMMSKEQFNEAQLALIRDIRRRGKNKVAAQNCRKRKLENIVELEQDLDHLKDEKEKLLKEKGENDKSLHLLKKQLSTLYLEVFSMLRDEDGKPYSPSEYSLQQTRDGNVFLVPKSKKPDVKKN
Chain of Pyruvate kinase PKM (Homo sapiens) (P14618 2-531 limits assumed): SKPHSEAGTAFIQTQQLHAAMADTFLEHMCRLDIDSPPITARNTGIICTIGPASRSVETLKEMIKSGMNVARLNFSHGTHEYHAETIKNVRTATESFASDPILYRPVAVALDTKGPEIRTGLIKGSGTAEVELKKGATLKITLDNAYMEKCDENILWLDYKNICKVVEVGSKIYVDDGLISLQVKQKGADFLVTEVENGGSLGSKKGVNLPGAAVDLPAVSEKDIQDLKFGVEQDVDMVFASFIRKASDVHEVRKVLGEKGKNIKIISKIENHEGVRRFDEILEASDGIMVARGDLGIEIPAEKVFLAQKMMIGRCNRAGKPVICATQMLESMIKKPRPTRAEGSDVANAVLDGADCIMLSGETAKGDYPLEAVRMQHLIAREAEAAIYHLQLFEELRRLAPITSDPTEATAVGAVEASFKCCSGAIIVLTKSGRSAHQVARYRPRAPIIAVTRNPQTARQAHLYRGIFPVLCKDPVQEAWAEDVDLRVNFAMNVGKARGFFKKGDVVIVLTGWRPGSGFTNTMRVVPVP

For the compound `N[C@H](CCC(=O)O)C(=O)O`, in assay [1], the Potency result is “inactive”.
In the case of `O=C(O)Cc1ccccc1Nc1c(Cl)cccc1Cl`, in [2], the Potency is 6.31 µM (active) and 25.1 µM (active). For the same compound, the Potency result in [3] was “inactive”.
Consider `O=C(O)c1cc(/N=N/c2ccc(S(=O)(=O)Nc3ccccn3)cc2)ccc1O`, for which the Potency entry in assay [4] is “inactive”.
In the case of `Nc1nc2cc3c(cc2cc1C(=O)NCCc1c[nH]c2ccccc12)OCO3`, the AbsAC35 in assay [5] was 251 µM (active).
On the same count and under the same terms, as for `COc1ccc(C2=Nn3c(nnc3-c3ccccc3F)SC2)cc1OC1CCOC1` (configuration not stated), the figure is 137 µM (active).
Regarding `CC(C)(O)c1ccccc1CC[C@@H](SCC1(CC(=O)O)CC1)c1cccc(/C=C/c2ccc3ccc(Cl)cc3n2)c1`, the Potency in [6] is 213 µM (active).
On to CISPLATIN, CHEMBL11359, for which the 50% growth inhibitory concentration (GI50) is 0.561 µM in assay [7], 4.06 µM in [8] and 0.248 µM in assay [9].
Turning to `CC(=O)OCc1ccccc1`, the Potency in assay [10] was 30.6 µM (active).
As to `Cc1cc(C)c(NC(=O)Cn2c(=O)n(Cc3ccc(C(=O)NCc4ccco4)cc3)c(=O)c3sccc32)c(C)c1`, in assay [11], the Potency was 299 µM (active).
